The nature of experiment [1]: qHTS assay to identify small molecule agonists of the NFkB signaling pathway - cell viability counter screen (AID 1159515; calls by dose curve; also: series mostly up to about 61 µM; nearly all actives have a fitted effect of over 55% in size). The method, boiled down:
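Viability in NFkB-bla ME-180 cells was measured by CellTiter-Glo luminescence, 30 min room temperature, in wells already treated 5 hr with compounds and read for reporter FRET.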
Background: qHTS replaces the single test concentration by a dilution series.

Experiment [2] is described as follows: qHTS assay to identify small molecule agonists of the endoplasmic reticulum stress response signaling pathway (AID 1159516; active = well fitted activation curve with a large enough effect in the signal ratio in the repeat runs, not every such curve was filed as active; the % refers to the signal ratio). The method, boiled down: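 ER stress element reporter (bla) in HeLa. 1,500 cells/well, overnight attachment; 5 hr compound; 2 hr RT substrate; dual-emission fluorescence.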
The nature of experiment [3]: qHTS assay to identify small molecule agonists of the endoplasmic reticulum stress response signaling pathway - cell viability counter screen (AID 1159517; calls by dose curve;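 also: HeLa cells carrying an ER stress response element beta-lactamase reporter; series mostly up to about 61 µM; nearly all actives have a fitted effect of over 50% in size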). The method, boiled down: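 CellTiter-Glo was added to wells already read for beta-lactamase FRET, and luminescence was recorded 30 min later. Cells: ESRE-bla HeLa, 1,500 per well, compound exposure 5 hr at 37 C.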

A short description of experiment [4]: qHTS assay to identify small molecule antagonists of the retinoid-related orphan receptor gamma (ROR-gamma) signaling pathway - cell viability counter screen (AID 1159520). Also: nearly all actives have a fitted effect of over 50% in size. The method, boiled down: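 Tet-on ROR gamma CHO cells (1,000/well) were plated 4 hr, given compounds in DMSO for 2 hr at 37 C, then induced with 1 uM final doxycycline for 16 hr. Viability was read as ATP by CellTiter-Glo luminescence after 30 min.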

The target in experiment [5] is Nuclear receptor ROR-gamma (Homo sapiens) (UniProt P51449). Nature of the experiment: qHTS assay to identify small molecule antagonists of the retinoid-related orphan receptor gamma (ROR-gamma) signaling pathway (AID 1159521;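 also: CHO cells with doxycycline inducible ROR-gamma driving an RORE luciferase reporter; top concentration of the series differs between compounds; nearly all actives have a fitted effect of over 50% in size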). The method, boiled down:
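Decreased RORE-driven luciferase luminescence indicates antagonism. Tet-on RORγ CHO cells received compound, then 1 uM final doxycycline 2 h later; signal read after 16 h incubation.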

A short description of experiment [6]: qHTS assay to identify small molecule agonists of the AP-1 signaling pathway - cell viability counter screen (AID 1159525; calls by dose curve; also: nearly all actives have a fitted effect of over 55% in size). The method, boiled down: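 ME-180 AP-1-bla, 2500 cells/well, Opti-MEM + 0.5% dialyzed FBS; overnight 37 °C; cpd 15-pt titration, 5 h 37 °C; CellTiter-Glo 30 min RT; luminescence read; normalised to TOAB and DMSO controls.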
Experiment [7] is described as follows: qHTS assay to identify small molecule agonists of the AP-1 signaling pathway (AID 1159526; calls by dose curve).
For experiment [8], the target named is Retinoic acid receptor RXR-alpha (Homo sapiens) (UniProt P19793). Description: qHTS assay to identify small molecule agonists of the RXR signaling pathway (AID 1159527; calls by dose curve; also: nearly all actives have a fitted effect of over 35% in size). The method, boiled down:
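16 hr incubation of compound-treated RXR-alpha-UAS-bla HEK 293T cells (2% charcoal-stripped FBS, 37 C) preceded a 2 hr room-temperature LiveBLAzer FRET substrate step and blue/green fluorescence measurement.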

Experiment [9] is described as follows: qHTS assay to identify small molecule agonists of the RXR signaling pathway - cell viability counter screen (AID 1159529).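 Also: HEK 293T cells carrying an RXR-alpha UAS beta-lactamase reporter; series mostly up to about 77 µM; nearly all actives have a fitted effect of over 50% in size.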 Put shortly: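 In this parallel viability measure, GeneBLAzer RXR-alpha HEK 293T cells (2% charcoal-stripped FBS) were given a 5 hr preincubation, treated with compounds 16 hr at 37 C, and read by CellTiter-Glo luminescence.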
Experiment [10] is described as follows: qHTS assay to identify small molecule antagonists of the retinoid acid receptor (RAR) signaling pathway - cell viability counter screen (AID 1159551). Also: nearly all actives have a fitted effect of over 35% in size. The method, boiled down:
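Following overnight attachment, C3RL4 reporter cells received DMSO-dissolved compounds and then retinol (1 uM final). Six hours later at 37 C, ATP content was measured by CellTiter-Glo luminescence.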

Experiment [11] can be described thus: qHTS assay to identify small molecule antagonists of the retinoic acid receptor (RAR) signaling pathway (AID 1159552; also: nearly all actives have a fitted effect of over 50% in size). Put shortly:
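C3RL4 RARE-luc cells, overnight plating; retinol 1 uM final added right after compound; 6 hr 37 C; luciferase read at 30 min RT.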

Experiment [12] is described as follows: qHTS assay to identify small molecule agonists of the retinoic acid receptor (RAR) signaling pathway (AID 1159553). Put shortly:
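Cell line C3RL4, RARE luciferase reporter. Treatment: compounds in DMSO, 6 hr, 37 C, 5% CO2, after overnight plating. Detection: luminescence, 30 min RT after reagent.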

Experiment [13] in a line: qHTS assay to identify small molecule antagonists of the estrogen related receptor (ERR) signaling pathway from Tox21 library - cell viability counter screen (AID 1224834). Also: nearly all actives have a fitted effect of over 30% in size. Put shortly:
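Viability readout (CellTiter-Fluor fluorescence, 30 min at 37 C) multiplexed with the ERR assay; cells treated 17.5 h at 37 C with compounds delivered in DMSO.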

For experiment [14], the target named is Luciferin 4-monooxygenase (Photinus pyralis) (UniProt P08659). Nature of the experiment: qHTS assay to identify small molecule inhibitors of firefly luciferase (AID 1224835). Also: nearly all actives have a fitted effect of over 25% in size. Also: potency is read from the fitted curve at half-maximal effect. The method, boiled down:
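Quantitative HTS format; KM concentrations of both substrates. Purified P. pyralis FLuc activity quantified from luminescence images.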

A short description of experiment [15]: qHTS assay to identify small molecule agonists of the constitutive androstane receptor (CAR) signaling pathway - cell viability counter screen (AID 1224836). Also: series mostly up to about 92 µM; nearly all actives have a fitted effect of over 45% in size. The method, boiled down:
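Using CellTiter-Fluor, viability of HepG2 cells harbouring hCAR and CYP2B6-2.2kb was measured following 23 h incubation with a 15-concentration compound series plus PK11195 (0.75 uM final).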

Experiment [16] is described as follows: qHTS assay to identify small molecule antagonists of the constitutive androstane receptor (CAR) signaling pathway - cell viability counter screen (AID 1224837). Also: series mostly up to about 92 µM; nearly all actives have a fitted effect of over 45% in size. Put shortly: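 Fluorescence from CellTiter-Fluor served as the viability signal. Human hepatoma HepG2 cells stably bearing hCAR and CYP2B6-2.2kb received compound plus CITCO (50 nM final) for 23 hr.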

Experiment [17] addresses Nuclear receptor subfamily 1 group I member 3 (Homo sapiens) (UniProt Q14994). Nature of the experiment: qHTS assay to identify small molecule antagonists of the constitutive androstane receptor (CAR) signaling pathway (AID 1224838).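 Also: HepG2 cells stably expressing hCAR with CYP2B6 luciferase reporter stimulated by CITCO; nearly all actives have a fitted effect of over 40% in size.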 The method, boiled down: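 Quantitative HTS in double-stable HepG2-CYP2B6-hCAR cells. After 4 h plating, cells get compound (15 concentrations) and CITCO at 50 nM final, incubate 24 h at 37 C, then ONE-Glo luminescence is read.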

Experiment [18] shares this target. Nature of the experiment: qHTS assay to identify small molecule agonists of the constitutive androstane receptor (CAR) signaling pathway (AID 1224839).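 Also: HepG2 cells stably carrying human CAR and a CYP2B6 luciferase reporter; series mostly up to about 92 µM; nearly all actives have a fitted effect of over 15% in size.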 The method, boiled down: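 Double-stable HepG2 cells (hCAR, CYP2B6-2.2kb) seeded 4 h before compound addition. Exposure 24 h with 0.75 uM PK11195 final. Luciferase detected by ONE-Glo.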
A short description of experiment [19]: qHTS assay to identify small molecule antagonists of the estrogen related receptor signaling pathway with the pleiotropic PPARgamma coactivator (PGC) from Tox21 10K library - cell viability counter screen (AID 1224840; active = well fitted cell-killing curve with a large enough effect in the repeat runs, not every such curve was filed as active; also: nearly all actives have a fitted effect of over 40% in size). Put shortly: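 Compounds in DMSO, alongside positive and negative controls, were pinned onto PGC/ERR cells (2,000 per well). Exposure lasted 17.5 hours at 37 C, followed by a 30-minute CellTiter-Fluor incubation and fluorescence reading.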

Experiment [20] in a line: qHTS assay to identify small molecule antagonists of the vitamin D receptor (VDR) signaling pathway - cell viability counter screen (AID 743225). Also: nearly all actives have a fitted effect of over 50% in size. Put shortly:
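Parallel cytotoxicity test: VDR-UAS-bla HEK 293T, 3 nM (final) 1-alpha,25-dihydroxyvitamin D3 with test compound, 16 h, 37C. Endpoint is CellTiter-Glo luminescence in the same wells.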

Structures are written as SMILES. Records with an inconclusive call do not appear. A number with no mark means an inactive call. Calls of active or inactive are those of the source. Unless noted, calls follow the shape of the dose curve; as a rule, active = well fitted curve in the direction sought with a large enough effect in the repeat runs; inconclusive = weak or mixed curves; inactive = no such curve, though single readings can be large; an effect the other way counts as inactive or inconclusive.

Chain of Luciferin 4-monooxygenase (Photinus pyralis) (P08659 whole entry, looked up): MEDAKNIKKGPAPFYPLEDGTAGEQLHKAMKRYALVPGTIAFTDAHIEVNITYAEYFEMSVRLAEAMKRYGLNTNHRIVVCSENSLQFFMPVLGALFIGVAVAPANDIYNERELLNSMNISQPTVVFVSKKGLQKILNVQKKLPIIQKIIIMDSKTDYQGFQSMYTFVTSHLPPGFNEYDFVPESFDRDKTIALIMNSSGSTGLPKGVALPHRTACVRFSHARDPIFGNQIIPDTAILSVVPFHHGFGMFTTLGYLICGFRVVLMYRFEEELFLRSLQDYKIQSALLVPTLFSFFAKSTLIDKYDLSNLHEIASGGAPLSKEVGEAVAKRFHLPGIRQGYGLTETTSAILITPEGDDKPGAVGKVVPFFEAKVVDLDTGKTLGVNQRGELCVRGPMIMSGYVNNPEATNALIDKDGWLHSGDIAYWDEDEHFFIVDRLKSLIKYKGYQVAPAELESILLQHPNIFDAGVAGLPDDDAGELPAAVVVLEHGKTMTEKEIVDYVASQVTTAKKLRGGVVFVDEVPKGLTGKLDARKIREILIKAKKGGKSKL
Chain of Retinoic acid receptor RXR-alpha (Homo sapiens) (P19793 whole entry, looked up): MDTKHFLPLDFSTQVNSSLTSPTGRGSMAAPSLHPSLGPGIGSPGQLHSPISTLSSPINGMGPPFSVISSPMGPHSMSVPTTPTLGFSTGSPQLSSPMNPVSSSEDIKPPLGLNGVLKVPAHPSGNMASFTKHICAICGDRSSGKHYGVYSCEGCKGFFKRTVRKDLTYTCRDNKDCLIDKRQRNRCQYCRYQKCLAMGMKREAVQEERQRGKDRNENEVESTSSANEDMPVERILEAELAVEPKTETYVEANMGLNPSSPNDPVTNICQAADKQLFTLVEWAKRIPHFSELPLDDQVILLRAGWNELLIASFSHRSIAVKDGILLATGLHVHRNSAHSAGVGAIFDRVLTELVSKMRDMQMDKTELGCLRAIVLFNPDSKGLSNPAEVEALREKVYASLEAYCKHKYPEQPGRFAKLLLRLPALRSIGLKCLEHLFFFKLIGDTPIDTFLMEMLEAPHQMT
Chain of Nuclear receptor subfamily 1 group I member 3 (Homo sapiens) (Q14994 whole entry, looked up): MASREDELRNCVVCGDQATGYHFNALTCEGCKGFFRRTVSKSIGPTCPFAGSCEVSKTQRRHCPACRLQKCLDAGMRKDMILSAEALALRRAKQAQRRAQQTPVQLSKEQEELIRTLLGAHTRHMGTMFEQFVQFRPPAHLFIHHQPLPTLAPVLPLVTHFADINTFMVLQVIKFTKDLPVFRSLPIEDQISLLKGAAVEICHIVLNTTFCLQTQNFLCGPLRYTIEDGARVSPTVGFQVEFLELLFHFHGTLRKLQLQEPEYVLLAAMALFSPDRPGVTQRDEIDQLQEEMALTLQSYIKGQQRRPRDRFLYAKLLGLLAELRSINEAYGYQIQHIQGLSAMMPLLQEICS

In the case of `CCCc1ccc(O)c(OC)c1`, the molecule was classed as inactive in experiment [1], in experiment [3], in [4], in experiment [5], in [6] and in [10]. The molecule was called inactive in experiment [11], in [13], in [15], in experiment [16], in [17] and in experiment [19]. The Potency result in experiment [2], in experiment [7], in experiment [8], in experiment [9], in [12] and in experiment [14] was “inactive” each time. Also, in [18], the Potency result was “inactive”.

For the molecule `C=CCON/C(CCC)=C1\C(=O)CC(C)(C)C(C(=O)OC)=C1O`, the call in experiment [20], in experiment [1], in [3], in [4], in experiment [5] and in experiment [6] was inactive. Moreover, the result in experiment [10], in experiment [11], in experiment [13], in [15], in experiment [16] and in experiment [17] was inactive. For the same molecule, in experiment [19], the molecule was called inactive. For the same molecule, the Potency entry in [2], in experiment [7], in experiment [8], in experiment [9], in experiment [12] and in experiment [14] was “inactive” in each case. Besides, the Potency entry in [18] is “inactive”.

Turning to `CN(C)c1cc(NC(=O)CNC(C)(C)C)c(O)c2c1C[C@H]1C[C@H]3[C@H](N(C)C)C(=O)C(C(N)=O)=C(O)[C@@]3(O)C(=O)C1=C2O`, the call in experiment [20], in experiment [1], in experiment [3], in experiment [4], in experiment [5] and in experiment [6] was inactive. For the same molecule, the molecule was classed as inactive in [10], in experiment [11], in experiment [13], in experiment [15], in experiment [16] and in [17]. The result in experiment [19] was inactive. The Potency result in experiment [2], in [7], in [8], in experiment [9], in experiment [12] and in experiment [14] was “inactive” each time. For the same molecule, the Potency entry in experiment [18] is “inactive”.

As for `CC(=O)Nc1ccc(OCCOCCOc2ccc(NC(C)=O)cc2)cc1`, the result in [20], in experiment [1], in [3], in experiment [4], in [5] and in experiment [6] was inactive. The outcome in [10], in experiment [11], in experiment [13], in experiment [15], in [16] and in experiment [17] was inactive. Moreover, in experiment [19], the molecule was called inactive. Moreover, the Potency entry in experiment [2], in experiment [7], in experiment [8], in experiment [9], in experiment [12] and in [14] was “inactive” throughout. In addition, the Potency result in experiment [18] was “inactive”.

`O=C(O)COc1ccc2ccccc2c1`: the molecule was classed as inactive in experiment [20], in experiment [1], in experiment [3], in [4], in [5] and in experiment [6]. Besides, the result in experiment [10], in experiment [11], in [13], in experiment [15], in [16] and in experiment [17] was inactive. In addition, in [19], the molecule was called inactive. The Potency entry in experiment [2], in experiment [7], in experiment [8], in experiment [9], in experiment [12] and in experiment [18] was “inactive” each time. For the same molecule, the Potency in [14] is 39.9 µM (active).

Consider `Cc1ccc2ccccc2n1`, for which the molecule was called inactive in experiment [1], in experiment [3], in experiment [4], in experiment [5], in experiment [6] and in experiment [10]. The outcome in experiment [11], in experiment [13], in [15], in experiment [16], in [17] and in experiment [19] was inactive. Also, the Potency result in [2], in experiment [7], in experiment [8], in experiment [9], in experiment [12] and in [14] was “inactive” each time. Also, the Potency result in experiment [18] is “inactive”.

Turning to `COc1cc(OC)cc(OC)c1`, the molecule was classed as inactive in experiment [20], in [1], in experiment [3], in experiment [4], in experiment [5] and in experiment [6]. Besides, the molecule was called inactive in experiment [10], in experiment [11], in experiment [13], in [15], in experiment [16] and in [17]. Moreover, the molecule was classed as inactive in [19]. For the same molecule, the Potency result in [2], in experiment [7], in experiment [8], in [9], in experiment [12] and in experiment [14] was “inactive” throughout. Further, in experiment [18], the Potency entry was “inactive”.

For the origin of these results see PubChem BioAssay (Tox21).
